# Laboratory results: PubChem BioAssay (NCATS)
# Results filed as inconclusive are left out. Calls of active or inactive are those of the source. Calls follow the shape of the dose curve; as a rule, active = well fitted cell-killing curve with a large enough effect; inconclusive = small, poorly fitted or top-dose-only effect; inactive = flat fitted curve, though single readings scatter.
# Test: Vero cells viability qHTS for Zika virus inhibitors (AID 1347167)
# Details: cytotoxicity counter-screen (Zika); series mostly up to 45.9 µM; activity change, negative = cytotoxicity: at the top concentration
# Summary of the method: (§1)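 qHTS titration; 24-48 h compound exposure, 37 degrees C/5% CO2; DMEM, 4% FBS; CellTiter Glo ATP luminescence.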
# % is scaled to controls: 0 for no effect and ±100 for the full control effect.
row,SMILES,"activity change, negative = cytotoxicity"
1,CCCc1c(OCCCOc2ccc(OCC(=O)O)cc2)ccc(C(C)=O)c1O,-7.01% (inactive)
2,CCCC[C@@]1(C2CCCC2)Cc2cc(OCC(=O)O)c(Cl)c(Cl)c2C1=O,-0.62% (inactive)
3,C/C(=C\c1ccc(C(=O)O)cc1)c1ccc2c(c1)C(C)(C)CCC2(C)C,-7.18% (inactive)
4,CNC(=O)c1cc2c(cn1)[nH]c1ccccc12,-6.55% (inactive)
5,O=C(O)c1ccccc1Nc1cccc(OCc2ccc3ccccc3n2)c1,-11.9% (inactive)

# Test: HepG2 cells viability qHTS for Zika virus inhibitors (AID 1347168)
# Details: Zika counter-screen; series mostly up to 45.9 µM; activity change, negative = cytotoxicity: at the top concentration
# Summary of the method: as §1
row,SMILES,"activity change, negative = cytotoxicity"
1,CCCc1c(OCCCOc2ccc(OCC(=O)O)cc2)ccc(C(C)=O)c1O,5.51% (inactive)
2,CCCC[C@@]1(C2CCCC2)Cc2cc(OCC(=O)O)c(Cl)c(Cl)c2C1=O,-5.02% (inactive)
3,C/C(=C\c1ccc(C(=O)O)cc1)c1ccc2c(c1)C(C)(C)CCC2(C)C,11.4% (inactive)
4,CNC(=O)c1cc2c(cn1)[nH]c1ccccc12,-6.31% (inactive)
5,O=C(O)c1ccccc1Nc1cccc(OCc2ccc3ccccc3n2)c1,15.3% (inactive)
